According to PubChem BioAssay (Tox21):
Records with an inconclusive call do not appear. Where a call stands in place of a potency, no number is given. Values without a mark were called inactive. Calls of active or inactive are those of the source. Unless noted, calls follow the shape of the dose curve; as a rule, active = well fitted cell-killing curve with a large enough effect in the repeat runs; inconclusive = weak or mixed curves, or effect the other way; inactive = no such curve, though single readings can be large or run the other way.

Target: Peroxisome proliferator-activated receptor gamma (Homo sapiens) (UniProt P37231)
Assay: qHTS assay to identify small molecule antagonists of the peroxisome proliferator-activated receptor gamma (PPARg) signaling pathway (AID 743191; calls by dose curve; also: nearly all actives have a fitted effect of over 30% in size)
Settings: HEK293H PPARg-UAS-bla, beta-lactamase ratio, antagonist, 17 h; series mostly up to 62.6 µM
In short: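 Beta-lactamase reporter under UAS control in HEK293H PPARg-bla cells; compound treatment 17 h at 37C. Read-out: fluorescence intensity after 1 h room-temperature incubation with LiveBLAzer B/G FRET substrate.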

Peroxisome proliferator-activated receptor gamma (Homo sapiens), sequence (P37231 whole entry, looked up): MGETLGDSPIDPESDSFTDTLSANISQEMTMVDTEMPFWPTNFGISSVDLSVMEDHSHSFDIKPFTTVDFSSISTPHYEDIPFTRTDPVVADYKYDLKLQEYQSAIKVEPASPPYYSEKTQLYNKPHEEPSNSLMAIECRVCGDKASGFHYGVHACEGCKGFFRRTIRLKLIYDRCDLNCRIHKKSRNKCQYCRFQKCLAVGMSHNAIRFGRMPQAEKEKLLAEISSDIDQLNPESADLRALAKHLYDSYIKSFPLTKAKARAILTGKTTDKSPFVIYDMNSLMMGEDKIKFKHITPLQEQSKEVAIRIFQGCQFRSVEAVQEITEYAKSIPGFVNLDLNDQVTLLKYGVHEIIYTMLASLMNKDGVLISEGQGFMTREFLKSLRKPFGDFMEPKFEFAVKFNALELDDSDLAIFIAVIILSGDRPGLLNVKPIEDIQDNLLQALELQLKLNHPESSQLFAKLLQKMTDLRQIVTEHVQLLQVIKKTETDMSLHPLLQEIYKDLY

| Structure (SMILES) | Potency | ratio activity, negative = inhibition |
| --- | --- | --- |
| Cc1oc(=O)oc1CN1CCN(c2cc3c(cc2F)c(=O)c(C(=O)O)c2n3C(C)S2)CC1 (stereo not drawn) | inactive | – |
| CCC(=O)OCCC(C)CCC=C(C)C (stereo not drawn) | inactive | – |
| C=CCOc1c(Br)cc(Br)cc1Br | inactive | – |
| CNCc1ccccc1 | inactive | – |
| C=C[Si](C)(C)O[Si](C)(C)C=C | inactive | – |
| O=S1(=O)CCCC1 | inactive | – |
| Cc1cccc(C(=O)O)c1[N+](=O)[O-] | inactive | – |
| O=C(O)Cc1cccc(-c2cc(CCCCCCc3ccc(O[C@H]4O[C@H](CO)[C@@H](O)[C@H](O)[C@@H]4O)c(-c4cccc(CC(=O)O)c4)c3)ccc2O[C@H]2O[C@H](CO)[C@@H](O)[C@H](O)[C@@H]2O)c1 | – | -5.32% [at 0.55 µM] |

System: not listed separately
Assay: qHTS assay to identify small molecule antagonists of the peroxisome proliferator-activated receptor gamma (PPARg) signaling pathway - cell viability counter screen (AID 743194); also: nearly all actives have a fitted effect of over 55% in size
Settings: PPARg-bla HEK293H viability, CellTiter-Glo luminescence, 17 h, co-treated with 50 nM rosiglitazone; series mostly up to 62.6 µM
In short: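 Viability was measured as CellTiter-Glo luminescence in GeneBLAzer PPARg UAS-bla HEK293H cells. These cells had been exposed 17 h at 37 C to compounds together with rosiglitazone at 50 nM final, with the beta-lactamase readout taken in the same wells.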

| Structure (SMILES) | outcome |
| --- | --- |
| C[Si]1(C)N[Si](C)(C)N[Si](C)(C)N1 | inactive |
| O=C(COCCOCCOCC(=O)Nc1c(I)cc(I)c(C(=O)O)c1I)Nc1c(I)cc(I)c(C(=O)O)c1I | inactive |
| C[C@H]1O[C@H](O[C@H]2[C@H](O)[C@@H](O)[C@@H](O[C@H]3[C@H](O)[C@@H](O)[C@H](O)O[C@@H]3CO)O[C@@H]2CO)[C@H](O)[C@@H](O)[C@@H]1N[C@H]1C=C(CO)[C@@H](O)[C@H](O)[C@H]1O | inactive |
| CCCCCC1CCCC(=O)O1 (stereo not drawn) | inactive |
| Nc1cc(Cl)cc(S(=O)(=O)O)c1O | inactive |
| Cc1oc(=O)oc1CN1CCN(c2cc3c(cc2F)c(=O)c(C(=O)O)c2n3C(C)S2)CC1 (stereo not drawn) | inactive |
| COC(OC)C(C)c1ccccc1 (stereo not drawn) | inactive |
| CCNC(=O)/C=C/c1cccc(Br)c1 | inactive |
| N#CCCOCCOCCC#N | inactive |
| Nc1ccc(S(=O)(=O)NC(=O)c2ccccc2)cc1 | inactive |
| CCCOC(=O)CCCCC(=O)OCCC | inactive |
| COc1cc(C=O)ccc1OC(=O)C(C)C | inactive |
| CCC(O)C(C)(C)C (stereo not drawn) | inactive |
| O=C(O)c1c(Cl)ccc(Cl)c1Cl | inactive |
| CC(C)CCC(=O)CCC(C)C | inactive |
| Cc1cc(O)c2c(c1)C(=O)c1cccc(O)c1C2=O | inactive |
| O=[Si]=O | inactive |
| CCC(=O)OCCC(C)CCC=C(C)C (stereo not drawn) | inactive |

| Structure (SMILES) | outcome |
| --- | --- |
| C=CCOc1c(Br)cc(C(C)(C)c2cc(Br)c(OCC=C)c(Br)c2)cc1Br | inactive |
| COc1cc2c3cc1Oc1cc(ccc1O)C[C@@H]1c4c(cc(OC)c(O)c4Oc4ccc(cc4)C[C@@H]3N(C)CC2)CC[N+]1(C)C | inactive |
| Cc1ccccc1N1CCN(CCc2nnc3n2CCCC3)CC1 | inactive |
| NS(=O)(=O)c1cc2c(cc1Cl)NC(CC1CCCC1)NS2(=O)=O (stereo not drawn) | inactive |
| CC(=O)c1ccc(OCC(=O)N2CCCCC2)cc1 | inactive |
| O=S(=O)(O)CCO | inactive |
| CNCc1ccccc1 | inactive |
| CN=C(NC#N)NCCSCc1csc(N=C(N)N)n1 | inactive |
| C=C[Si](C)(C)O[Si](C)(C)C=C | inactive |
| COc1ccc(N=Nc2cc(C)c(N=Nc3ccc(S(=O)(=O)O)cc3)cc2OC)cc1 | inactive |
| O=C1OC(=O)c2ccccc21 | inactive |
| CC(=O)OC(C)c1ccccc1 (stereo not drawn) | inactive |
| O=S1(=O)CCCC1 | inactive |
| Cc1cccc(C(=O)O)c1[N+](=O)[O-] | inactive |
| NC(=O)C1(N2CCCCC2)CCN(CCCC(=O)c2ccc(F)cc2)CC1 | inactive |
| O=C(/C=C/c1ccccc1)NCCO | inactive |
| O=C(Oc1ccccc1C(=O)O)c1ccccc1O | inactive |
| CN[C@@H]1[C@H](O)[C@H](NC)[C@H]2O[C@@]3(O)C(=O)C[C@@H](C)O[C@H]3O[C@@H]2[C@H]1O | inactive |

System: not listed separately
Assay: qHTS assay for small molecule agonists of the antioxidant response element (ARE) signaling pathway (AID 743202; active = well fitted activation curve with a large enough effect in the signal ratio in the repeat runs, not every such curve was filed as active; the % refers to the signal ratio; also: potency is read from the fitted curve at half-maximal effect)
Settings: HepG2 ARE-bla reporter, beta-lactamase FRET, 16 h; series mostly up to 73.3 µM
In short: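 Quantitative high-throughput format in HepG2 cells bearing an integrated ARE-beta-lactamase reporter. Compound exposure lasted 16 h at 37 C, and fluorescence was read 2 h after adding LiveBLAzer B/G substrate at room temperature.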

| Structure (SMILES) | Potency | activation |
| --- | --- | --- |
| C[Si]1(C)N[Si](C)(C)N[Si](C)(C)N1 | inactive | – |
| O=C(COCCOCCOCC(=O)Nc1c(I)cc(I)c(C(=O)O)c1I)Nc1c(I)cc(I)c(C(=O)O)c1I | inactive | – |
| C[C@H]1O[C@H](O[C@H]2[C@H](O)[C@@H](O)[C@@H](O[C@H]3[C@H](O)[C@@H](O)[C@H](O)O[C@@H]3CO)O[C@@H]2CO)[C@H](O)[C@@H](O)[C@@H]1N[C@H]1C=C(CO)[C@@H](O)[C@H](O)[C@H]1O | inactive | – |
| CCCCCC1CCCC(=O)O1 (stereo not drawn) | inactive | – |
| CCNC(=O)/C=C/c1cccc(Br)c1 | inactive | – |
| N#CCCOCCOCCC#N | inactive | – |
| CCCOC(=O)CCCCC(=O)OCCC | inactive | – |
| COc1cc(C=O)ccc1OC(=O)C(C)C | inactive | – |
| CCC(O)C(C)(C)C (stereo not drawn) | inactive | – |
| O=C(O)c1c(Cl)ccc(Cl)c1Cl | inactive | – |
| Cc1cc(O)c2c(c1)C(=O)c1cccc(O)c1C2=O | 10.6 µM (active) | – |
| O=[Si]=O | inactive | – |
| C=CCOc1c(Br)cc(Br)cc1Br | inactive | – |
| COc1cc2c3cc1Oc1cc(ccc1O)C[C@@H]1c4c(cc(OC)c(O)c4Oc4ccc(cc4)C[C@@H]3N(C)CC2)CC[N+]1(C)C | inactive | – |
| Cc1ccccc1N1CCN(CCc2nnc3n2CCCC3)CC1 | inactive | – |
| NS(=O)(=O)c1cc2c(cc1Cl)NC(CC1CCCC1)NS2(=O)=O (stereo not drawn) | inactive | – |
| CC(=O)c1ccc(OCC(=O)N2CCCCC2)cc1 | inactive | – |
| O=S(=O)(O)CCO | inactive | – |
| CNCc1ccccc1 | inactive | – |
| CN=C(NC#N)NCCSCc1csc(N=C(N)N)n1 | inactive | – |
| C=C[Si](C)(C)O[Si](C)(C)C=C | inactive | – |
| O=C1OC(=O)c2ccccc21 | inactive | – |
| CC(=O)OC(C)c1ccccc1 (stereo not drawn) | inactive | – |
| O=S1(=O)CCCC1 | inactive | – |
| NC(=O)C1(N2CCCCC2)CCN(CCCC(=O)c2ccc(F)cc2)CC1 | inactive | – |
| O=C(/C=C/c1ccccc1)NCCO | inactive | – |
| O=C(O)Cc1cccc(-c2cc(CCCCCCc3ccc(O[C@H]4O[C@H](CO)[C@@H](O)[C@H](O)[C@@H]4O)c(-c4cccc(CC(=O)O)c4)c3)ccc2O[C@H]2O[C@H](CO)[C@@H](O)[C@H](O)[C@@H]2O)c1 | – | -7.76% [at 0.756 µM] |
| O=C(Oc1ccccc1C(=O)O)c1ccccc1O | inactive | – |
| CN[C@@H]1[C@H](O)[C@H](NC)[C@H]2O[C@@]3(O)C(=O)C[C@@H](C)O[C@H]3O[C@@H]2[C@H]1O | inactive | – |
